# Laboratory results from ChEMBL document CHEMBL3988442, “University of Dundee, Small-Polar-MMV Screening Library” (2021).
# For part of these data: Potency and affinity values are given separately.
# What was measured:
# Design in all cases: scale not given: direction of the effect not stated beside the values
# [1] = target: Protein translocase subunit SecA (Escherichia coli (strain K12)) (UniProt P10408); experiment: Assay to Identify E. coli SecA ATPase Inhibitors; type: functional; conditions: 30 µM
# [2] = target: T1, Ubiquitin-activating enzyme e1, putative (Leishmania donovani (strain BPK282A1)) (UniProt E9BSI1); experiment: Leishmania donovani Ubiquitin Activating Enzyme (LdE1); type: functional; conditions: 30 µM
# T1 sequence (whole entry): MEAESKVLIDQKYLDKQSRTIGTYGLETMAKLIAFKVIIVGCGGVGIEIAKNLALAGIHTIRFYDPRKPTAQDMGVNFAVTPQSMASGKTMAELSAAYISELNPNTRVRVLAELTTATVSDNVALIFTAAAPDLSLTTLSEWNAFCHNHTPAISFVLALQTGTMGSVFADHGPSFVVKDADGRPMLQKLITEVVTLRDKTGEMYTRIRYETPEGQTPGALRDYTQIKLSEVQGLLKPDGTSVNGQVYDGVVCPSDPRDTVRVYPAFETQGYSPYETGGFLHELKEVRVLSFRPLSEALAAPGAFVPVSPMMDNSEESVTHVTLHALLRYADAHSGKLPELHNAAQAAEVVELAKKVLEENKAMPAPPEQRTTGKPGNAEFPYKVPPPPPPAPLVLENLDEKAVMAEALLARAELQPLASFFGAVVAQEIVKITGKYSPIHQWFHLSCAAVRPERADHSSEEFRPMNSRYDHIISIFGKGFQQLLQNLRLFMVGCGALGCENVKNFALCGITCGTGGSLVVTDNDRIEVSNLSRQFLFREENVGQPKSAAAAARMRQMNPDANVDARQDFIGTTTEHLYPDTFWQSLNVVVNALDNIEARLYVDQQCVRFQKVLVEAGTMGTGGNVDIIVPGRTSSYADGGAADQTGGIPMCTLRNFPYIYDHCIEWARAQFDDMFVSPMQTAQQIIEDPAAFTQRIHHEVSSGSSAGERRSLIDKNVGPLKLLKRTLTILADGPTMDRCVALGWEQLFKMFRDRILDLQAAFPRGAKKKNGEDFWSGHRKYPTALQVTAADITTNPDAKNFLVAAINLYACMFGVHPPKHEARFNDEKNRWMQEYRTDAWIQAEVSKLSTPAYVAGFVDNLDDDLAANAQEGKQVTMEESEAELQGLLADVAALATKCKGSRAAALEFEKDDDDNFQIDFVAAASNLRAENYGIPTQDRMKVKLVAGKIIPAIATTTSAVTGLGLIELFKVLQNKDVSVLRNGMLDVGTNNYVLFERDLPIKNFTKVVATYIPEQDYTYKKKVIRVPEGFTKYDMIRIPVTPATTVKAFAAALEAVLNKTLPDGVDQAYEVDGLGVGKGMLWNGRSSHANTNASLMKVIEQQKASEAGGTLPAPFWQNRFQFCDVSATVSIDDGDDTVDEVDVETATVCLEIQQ
# [3] = target: Sialic acid-binding Ig-like lectin 9 (Homo sapiens) (UniProt Q9Y336); experiment: Hs-Siglec9 ALPHAscreen SOP 20170721; conditions: 10 µM
# Trypanosoma cruzi = experiment: Trypanosoma cruzi phosphomannomutase and mannose-1-phosphate guanylyltransferase assay; type: functional; conditions: 10 µM
# [4] = target: T2, Arginase-2, mitochondrial (Homo sapiens) (UniProt P78540); experiment: in vitro enzyme assay to detect the production of urea directly proportional to the activity of Arginase II; type: functional; conditions: 33.3 µM; further: in the data most compounds retested in dose-response had high values
# T2 sequence (whole entry): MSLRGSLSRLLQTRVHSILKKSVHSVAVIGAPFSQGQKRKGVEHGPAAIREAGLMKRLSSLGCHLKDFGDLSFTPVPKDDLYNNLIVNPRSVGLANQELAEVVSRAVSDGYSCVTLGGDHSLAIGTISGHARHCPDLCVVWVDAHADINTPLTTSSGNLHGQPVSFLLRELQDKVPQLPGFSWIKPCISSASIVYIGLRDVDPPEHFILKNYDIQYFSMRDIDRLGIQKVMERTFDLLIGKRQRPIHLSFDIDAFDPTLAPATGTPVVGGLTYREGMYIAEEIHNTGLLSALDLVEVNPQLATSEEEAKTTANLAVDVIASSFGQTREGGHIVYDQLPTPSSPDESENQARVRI
# [5] = target: T3, Proteasome subunit beta (Trypanosoma cruzi) (UniProt O96673); experiment: Trypanosoma cruzi proteasome chymotrypsin-like activity (TcProtChymo) assay.; further: in the data most compounds retested in dose-response had high values; type: functional; conditions: 9.37 µM
# T3 sequence (whole entry): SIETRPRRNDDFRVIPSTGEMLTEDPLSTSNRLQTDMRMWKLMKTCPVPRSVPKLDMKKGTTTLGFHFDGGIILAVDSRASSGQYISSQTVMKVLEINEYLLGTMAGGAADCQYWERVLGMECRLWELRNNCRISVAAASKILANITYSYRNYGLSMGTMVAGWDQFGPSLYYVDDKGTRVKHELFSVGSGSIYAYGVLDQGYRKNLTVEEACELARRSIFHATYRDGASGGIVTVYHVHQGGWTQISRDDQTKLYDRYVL
# Homo sapiens = species: Homo sapiens; experiment: To identify inhibition of the IFN signalling (Jak-Stat) pathway via expression of an eGFP reporter gene under the control of an IFN-stimulated response element (ISRE) containing MxA promoter.; type: functional; conditions: 30 µM
# [6] = target: T4, Tyrosyl-tRNA synthetase, putative (Trypanosoma cruzi (strain CL Brener)) (UniProt Q4DSP6); experiment: Trypanosoma cruzi tyrosyl tRNA synthetase (TcYRS) _High Tyrosine SOP; type: functional; conditions: 30 µM; further: in the data most compounds retested in dose-response had high values
# T4 sequence (whole entry): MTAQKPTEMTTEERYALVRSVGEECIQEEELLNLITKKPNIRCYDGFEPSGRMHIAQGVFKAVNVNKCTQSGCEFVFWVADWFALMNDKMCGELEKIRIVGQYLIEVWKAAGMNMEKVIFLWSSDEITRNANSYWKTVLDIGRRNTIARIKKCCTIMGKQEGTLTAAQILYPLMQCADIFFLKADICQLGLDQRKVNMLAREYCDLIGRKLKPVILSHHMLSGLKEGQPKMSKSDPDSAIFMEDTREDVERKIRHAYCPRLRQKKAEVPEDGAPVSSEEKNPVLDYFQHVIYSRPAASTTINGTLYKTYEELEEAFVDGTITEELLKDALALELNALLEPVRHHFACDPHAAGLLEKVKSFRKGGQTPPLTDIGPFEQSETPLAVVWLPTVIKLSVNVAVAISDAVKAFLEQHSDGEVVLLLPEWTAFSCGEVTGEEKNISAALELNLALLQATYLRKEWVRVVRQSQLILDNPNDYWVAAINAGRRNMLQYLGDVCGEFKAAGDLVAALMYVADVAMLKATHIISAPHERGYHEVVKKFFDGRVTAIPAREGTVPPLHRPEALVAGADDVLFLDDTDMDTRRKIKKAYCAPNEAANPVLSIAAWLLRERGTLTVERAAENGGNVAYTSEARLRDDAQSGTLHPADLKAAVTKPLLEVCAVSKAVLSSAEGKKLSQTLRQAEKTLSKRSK
# [7] = target: T4, Tyrosyl-tRNA synthetase, putative (Trypanosoma cruzi (strain CL Brener)); experiment: Trypanosoma cruzi tyrosyl tRNA synthetase (TcYRS) SOP; type: functional; conditions: 30 µM
# [8] = target: Chromo domain-containing protein 1 (Saccharomyces cerevisiae (strain ATCC 204508 / S288c) (Baker's yeast)) (UniProt P32657); experiment: ScCHD-1 Enzyme Inhibition Assay; type: functional; conditions: 30 µM; further: in the data most compounds retested in dose-response had high values
# Sequence of Chromo domain-containing protein 1 (Saccharomyces cerevisiae (strain ATCC 204508 / S288c) (Baker's yeast)) (P32657 whole entry, the tested form may be a part): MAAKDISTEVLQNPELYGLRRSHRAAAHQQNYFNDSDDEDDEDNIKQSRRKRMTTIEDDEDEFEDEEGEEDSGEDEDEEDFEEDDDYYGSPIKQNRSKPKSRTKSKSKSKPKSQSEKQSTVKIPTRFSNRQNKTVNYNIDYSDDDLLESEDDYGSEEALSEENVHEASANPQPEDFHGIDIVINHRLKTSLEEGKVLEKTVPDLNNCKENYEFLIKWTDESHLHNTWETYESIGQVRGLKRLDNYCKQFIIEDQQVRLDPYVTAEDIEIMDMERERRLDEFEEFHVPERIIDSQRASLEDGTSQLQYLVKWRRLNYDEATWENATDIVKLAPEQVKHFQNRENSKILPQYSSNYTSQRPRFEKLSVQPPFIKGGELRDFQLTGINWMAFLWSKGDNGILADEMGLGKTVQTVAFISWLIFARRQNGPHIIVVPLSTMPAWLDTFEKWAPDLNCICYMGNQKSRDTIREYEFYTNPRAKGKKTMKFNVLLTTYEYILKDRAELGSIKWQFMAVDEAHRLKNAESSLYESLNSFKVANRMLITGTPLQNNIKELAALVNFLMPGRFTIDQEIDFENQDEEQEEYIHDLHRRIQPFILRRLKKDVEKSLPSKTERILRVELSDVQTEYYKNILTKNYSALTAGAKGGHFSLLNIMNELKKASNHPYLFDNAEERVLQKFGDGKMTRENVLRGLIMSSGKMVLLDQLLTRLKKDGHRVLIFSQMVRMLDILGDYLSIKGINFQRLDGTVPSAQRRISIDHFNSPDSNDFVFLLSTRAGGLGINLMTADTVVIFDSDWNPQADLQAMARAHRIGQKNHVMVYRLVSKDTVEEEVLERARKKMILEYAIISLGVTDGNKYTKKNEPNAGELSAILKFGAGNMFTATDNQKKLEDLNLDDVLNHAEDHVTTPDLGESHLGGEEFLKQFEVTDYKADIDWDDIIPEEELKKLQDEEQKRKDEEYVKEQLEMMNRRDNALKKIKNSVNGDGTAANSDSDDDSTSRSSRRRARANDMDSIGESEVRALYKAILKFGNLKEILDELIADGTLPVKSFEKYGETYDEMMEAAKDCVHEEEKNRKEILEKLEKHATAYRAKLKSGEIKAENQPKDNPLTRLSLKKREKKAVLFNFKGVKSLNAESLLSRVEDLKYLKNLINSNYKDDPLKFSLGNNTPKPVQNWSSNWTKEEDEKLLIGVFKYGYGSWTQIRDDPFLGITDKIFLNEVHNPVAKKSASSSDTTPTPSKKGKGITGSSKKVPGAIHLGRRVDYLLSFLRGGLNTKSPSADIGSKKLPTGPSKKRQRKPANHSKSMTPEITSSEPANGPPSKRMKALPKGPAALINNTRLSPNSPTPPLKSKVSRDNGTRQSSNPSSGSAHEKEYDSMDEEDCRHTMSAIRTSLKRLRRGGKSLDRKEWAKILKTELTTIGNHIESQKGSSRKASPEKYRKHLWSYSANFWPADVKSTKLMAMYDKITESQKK
# Sequence of Sialic acid-binding Ig-like lectin 9 (Homo sapiens) (Q9Y336 whole entry): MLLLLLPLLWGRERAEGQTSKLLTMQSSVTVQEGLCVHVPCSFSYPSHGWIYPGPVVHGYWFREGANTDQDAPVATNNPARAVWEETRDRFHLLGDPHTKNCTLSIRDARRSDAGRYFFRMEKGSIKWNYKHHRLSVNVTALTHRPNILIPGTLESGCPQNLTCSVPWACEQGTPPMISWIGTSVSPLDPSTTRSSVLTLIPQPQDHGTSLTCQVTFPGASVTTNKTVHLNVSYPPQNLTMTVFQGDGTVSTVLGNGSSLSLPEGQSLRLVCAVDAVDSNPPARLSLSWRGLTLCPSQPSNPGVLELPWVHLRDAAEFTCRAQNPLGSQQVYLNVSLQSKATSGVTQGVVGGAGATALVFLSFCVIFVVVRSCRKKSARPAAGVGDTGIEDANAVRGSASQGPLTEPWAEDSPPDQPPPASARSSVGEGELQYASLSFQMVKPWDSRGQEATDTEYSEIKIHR
# Sequence of Protein translocase subunit SecA (Escherichia coli (strain K12)) (P10408 whole entry): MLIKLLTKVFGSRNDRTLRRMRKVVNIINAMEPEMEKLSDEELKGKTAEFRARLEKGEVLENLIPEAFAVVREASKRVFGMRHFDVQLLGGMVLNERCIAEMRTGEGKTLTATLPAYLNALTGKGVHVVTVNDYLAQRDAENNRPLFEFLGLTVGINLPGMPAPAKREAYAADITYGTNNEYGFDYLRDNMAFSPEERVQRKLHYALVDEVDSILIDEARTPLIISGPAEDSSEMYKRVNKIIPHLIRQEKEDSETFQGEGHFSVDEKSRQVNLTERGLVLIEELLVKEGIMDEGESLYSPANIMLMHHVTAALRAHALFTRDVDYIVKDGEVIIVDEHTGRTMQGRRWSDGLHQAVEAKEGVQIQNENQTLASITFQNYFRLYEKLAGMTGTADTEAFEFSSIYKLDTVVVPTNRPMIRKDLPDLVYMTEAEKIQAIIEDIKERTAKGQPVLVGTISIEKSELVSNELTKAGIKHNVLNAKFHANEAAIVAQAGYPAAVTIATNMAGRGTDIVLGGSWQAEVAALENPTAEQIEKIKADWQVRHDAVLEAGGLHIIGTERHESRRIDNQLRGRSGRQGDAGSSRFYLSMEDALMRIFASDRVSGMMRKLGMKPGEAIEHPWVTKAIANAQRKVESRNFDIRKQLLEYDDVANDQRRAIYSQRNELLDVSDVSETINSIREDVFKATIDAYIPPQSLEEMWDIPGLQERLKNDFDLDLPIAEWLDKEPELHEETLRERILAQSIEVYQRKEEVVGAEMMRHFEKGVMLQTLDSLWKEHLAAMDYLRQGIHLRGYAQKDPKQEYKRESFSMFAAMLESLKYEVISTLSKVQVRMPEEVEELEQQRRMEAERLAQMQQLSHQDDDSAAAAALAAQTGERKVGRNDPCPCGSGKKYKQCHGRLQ
Compound,Percent Effect [1],Percent Effect [2],Percent Effect [3],Percent Effect (Trypanosoma cruzi),Percent Effect [4],Percent Effect [5],Percent Effect (Homo sapiens),Percent Effect [6],Percent Effect [7],Percent Effect [8]
CCOc1cc(CNC(=O)N2CCC(Cc3cnn(C)c3)C2)ccn1 (stereo not given),-2.64%,-2.56%,1.57%,9.11%,0.82%,2.13%,4.43%,3.35%,6.02%,-0.605%
COCCN1CCN(Cc2cccc(C(=O)N(C)C)c2)CC1C (stereo not given),-1.22%,18.7%,-4.75%,-1.61%,2.66%,7.72%,6.69%,3.68%,7.69%,-8.7%
CC(C)c1nc(CN2CCCN(Cc3nnc(C4CC4)o3)CC2)no1,-2.61%,8%,-2.85%,-0.602%,4.43%,17.2%,14.1%,3.68%,7.69%,-9.7%
O=C(NCCOc1ccc2c(c1)CCC2)N1CCS(=O)(=O)CC1,-6.68%,2.56%,-7.49%,-1.78%,-0.82%,1.28%,23.2%,-1.44%,-1.21%,-2.29%
COCCN1C(=O)C[C@@H]2[C@H]1CCN2C(=O)COc1ccccc1,-4.5%,6.49%,-2.28%,-3.02%,-4.86%,15.6%,-17.9%,2.63%,10.3%,-1.49%
COc1ccc(C)cc1C(C)NC(=O)NCCCn1cncn1 (stereo not given),-2.2%,18.7%,1.49%,1.81%,1.33%,13.5%,4.64%,6.84%,20.5%,-10.3%
O=C(c1ccco1)N1CCC2(CC1)C(=O)NCCN2CC1CC1,-7.74%,1.3%,-3.06%,-8.08%,-4.05%,15.1%,8.56%,1.58%,-2.56%,-1.19%
Cc1nc(CN2CCN(Cc3nccn3C)CC2)no1,-4.99%,8%,-1.66%,3.21%,-1.77%,4.16%,11.1%,5.79%,15.4%,-11.3%
Cc1nccn1C1CCCN(C(=O)COCC(F)(F)F)C1 (stereo not given),-0.686%,2.56%,10.1%,0.845%,-2.05%,0.597%,-3.59%,-3.35%,-1.21%,-1.66%
COC(=O)Cn1c(=O)nc2n1C(=O)N(c1ccc(Cl)cc1)C2,-4.67%,2.7%,8.46%,-8.83%,-2.45%,10.4%,-2.27%,0.532%,2.44%,-2.66%
c1nc2n(n1)CC(NCc1csc(-c3ccsc3)n1)CC2 (stereo not given),-1.39%,7.69%,-4.25%,1.97%,9.43%,2.3%,6.22%,9.09%,20.5%,-0.275%
O=C(c1ccc(F)cc1F)N1C[C@@H](O)[C@H](N2CCOCC2)C1,-1.31%,20%,-7.22%,-0.789%,-3.1%,17.9%,2.56%,1.06%,17.5%,-25.9%
Cc1cnn(CC2CCCN2CC(=O)Nc2nc(C)cs2)c1 (stereo not given),-2%,7.79%,11.1%,0.746%,5.12%,-1.4%,2.04%,12.8%,21.2%,-5.41%
Cc1cccc(-c2noc(CN3CCc4nn(C)c(=O)cc4C3)n2)c1,-3.9%,16%,1.97%,-0.201%,3.55%,0.424%,14.8%,-5.79%,-15.4%,4.01%
CCc1ccsc1C(=O)N1CCN(CC(O)CC)CC1 (stereo not given),-2.73%,7.79%,4.04%,4.66%,-3.48%,0.877%,-8.47%,2.94%,21.2%,-7.9%
CCn1ccnc1CNCC1CCCN1c1cc(NC)ncn1 (stereo not given),-2.03%,0%,1.76%,-5.62%,2.66%,4.5%,12.1%,4.74%,5.13%,-7.63%
COc1cc(N2CCCC(c3nccn3CCN(C)C)C2)nc(N)n1 (stereo not given),-9.14%,2.7%,4.84%,3.59%,4.54%,4.62%,5.13%,7.98%,17.1%,11.6%
CN(C)C(=O)CN1C(=O)CCC12CCN(Cc1ccc(F)cc1)CC2,-1.87%,22.1%,-5.35%,0.188%,3.2%,18.1%,14%,9.66%,15%,-11.4%
CN1[C@H](CN2CCCC2)C[C@@H]2CN(C(=O)Cc3cccs3)CC[C@@H]21,-2.98%,16.9%,-1.33%,-3.56%,0%,5.75%,2.07%,7.73%,2.5%,-11.2%
COc1cc(CNC(=O)C2CC(=O)N(C(C)C)C2)ccn1 (stereo not given),-1.79%,10.3%,-1.27%,-1.22%,2.05%,12.7%,24.4%,3.35%,10.8%,-3.72%
CN1CCN(CC2CC2)C(=O)c2cnc(N3CCCCC3)nc21,-6.28%,-45.3%,3.74%,-1.41%,-3.99%,-4.83%,19%,-2.63%,-5.13%,-2.64%
